Screening results deposited in PubChem BioAssay by National Center for Advancing Translational Sciences (NCATS).
Shown is part of a subset that was picked to be rich in hits.
RE007 growth inh – less growth of the S. pombe RE007 Vpr strain | S. pombe RE007 Vpr strain, BacTiter-Glo ATP luminescence, 24 h | Potency, µM (top dose mostly 92.2 µM), usual class: inhibitors | 0.21% of 360,000 active | AID 651644; active means well fitted falling curve with a large enough effect; inconclusive means small, poorly fitted or top-dose-only effect; inactive means no such curve, though single readings can be large or run the other way; further: nearly all actives have a fitted effect of over 50% in size
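Fission yeast strain RE007, carrying one chromosomally integrated HIV-1 vpr copy, was seeded at OD 0.01 in PMG+AL medium with 23 nL pinned compound. After 24 h at 30 °C and 99% humidity, viability was read by BacTiter-Glo luminescence.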
LmPK inh – blocks Leishmania mexicana pyruvate kinase activity; 0.37% of 290,000 active; Q27686; purified LmPK, Kinase-Glo ATP luminescence, 1 h; AID 1721; Potency, µM (highest dose often 57.5 µM), hits mostly inhibitors
Target sequence (Q27686 whole entry, looked up): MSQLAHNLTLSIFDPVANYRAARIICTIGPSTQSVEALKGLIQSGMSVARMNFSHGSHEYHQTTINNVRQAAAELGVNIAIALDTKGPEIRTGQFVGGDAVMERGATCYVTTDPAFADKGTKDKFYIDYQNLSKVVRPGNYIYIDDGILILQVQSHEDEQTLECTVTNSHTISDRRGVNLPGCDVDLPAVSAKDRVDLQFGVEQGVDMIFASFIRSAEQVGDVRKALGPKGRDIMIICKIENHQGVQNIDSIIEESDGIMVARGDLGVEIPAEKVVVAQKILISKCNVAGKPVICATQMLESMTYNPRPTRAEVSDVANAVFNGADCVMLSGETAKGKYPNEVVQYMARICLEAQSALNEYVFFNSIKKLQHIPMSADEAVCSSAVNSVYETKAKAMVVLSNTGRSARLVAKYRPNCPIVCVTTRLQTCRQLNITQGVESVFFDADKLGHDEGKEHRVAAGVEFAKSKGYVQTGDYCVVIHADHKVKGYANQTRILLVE
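Screened at intermediate enzyme activity to detect both inhibitors and activators: LmPK at 0.1 nM, with a 0.5 nM enzyme column as activation reference. PEP 0.5 mM, ADP 0.1 mM; ATP detected by luminescence after 1 h.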
Giardia FBPA inh – inhibitors of Giardia lamblia fructose-1,6-bisphosphate aldolase; A8B2U2; purified Giardia FBPA; Potency, µM (doses to about 59.6 µM), hits mostly inhibitors; 0.71% of 290,000 active; further: nearly all actives have a fitted effect of over 55% in size
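40 nM FBPA preincubated 10 min at RT with compound (up to 57.5 uM final), then substrate plus GAPDH/TPI/NAD/arsenate coupling and diaphorase/resazurin added. Fluorescence read after 20 min at RT, 525/598 nm.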
CHX counter – affects cycloheximide protein synthesis inhibition readout, counter-screen. cell reporter, cycloheximide protein synthesis inhibition counterscreen. max response, %. 12% of 300,000 active. AID 2314; in the data active means max response mostly above about 13%, no sharp cut-off; inactive means mostly below about 14%; further: read at 38.3 µM for the half of the compounds with a filed dose
Shiga inhibitor – Shiga toxin inhibition. Vero cells, Shiga toxin protein synthesis inhibition reporter. inhibition, % at 38.7 µM. 9.2% of 290,000 active. AID 2315; in the data active means inhibition mostly above about 28%, no sharp cut-off; inactive means mostly below about 43%
TbPYK inhibitor – T. brucei pyruvate kinase inhibition; Q57TT1; TbPYK enzyme, Kinase-Glo Plus ATP luminescence, 45 min; Potency, µM (top dose mostly 76.8 µM), hits mostly inhibitors; 0.12% of 410,000 active; further: nearly all actives have a fitted effect of over 50% in size
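TbPYK + substrate in 50 mM TEA pH 7.2, 100 mM KCl, 10 mM MgCl2, 0.05% BSA, 0.01% Tween-20; cpd pinned; ADP 130 uM final; 45 min RT; Kinase-Glo Plus 10 min; luminescence endpoint.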
Each line names hits and unclear results; the compound was inactive in the other large screens. Unless noted, the call rests on the fitted dose curve; in most records, active means well fitted curve in the direction sought with a large enough effect; inconclusive means small, poorly fitted or top-dose-only effect, or another doubt; inactive means no such curve, though single readings can be large; an effect the other way counts as inactive or inconclusive.

O=C(NCc1ccc(F)cc1)C1CCCN(c2ncnc3onc(-c4ccc(F)cc4)c23)C1 (configuration not stated)	none (no result: RE007 growth inh, LmPK inh, Giardia FBPA inh, CHX counter, Shiga inhibitor)
Cc1ccc(NC(=O)c2ccc(COc3ccccc3)o2)nc1	CHX counter 26, Shiga inhibitor 55 (no result: Giardia FBPA inh)
Cc1ccc2nc(Nc3ncc4c(n3)CCCC4=O)nc(C)c2c1	none (no result: RE007 growth inh, TbPYK inhibitor)
CN(C)/C=N/C(=S)Nc1ccccc1Cl	Giardia FBPA inh inconclusive, CHX counter 39, Shiga inhibitor 49
CC(C)(C)c1nn(-c2ccccc2)c2[nH]c(=O)c(CNc3ccc4c(c3)OCCO4)cc12	CHX counter 16.4
CCOC(=O)CCNC(=O)CCc1nnc(CCCc2ccccc2)o1	CHX counter 29, Shiga inhibitor 96
COc1ccccc1NC(=O)Nc1nc(CC(=O)N2CCN(c3ccccc3F)CC2)cs1	none (no result: LmPK inh, Giardia FBPA inh, CHX counter, Shiga inhibitor)
COc1ccc(/C(N)=N/OC(=O)CCC2CCCC2)cc1OC	CHX counter 23, Shiga inhibitor 58
COc1ccc(-c2ccc(-c3noc(-c4cc(OC)cc(OC)c4)n3)c(OC)n2)cc1	none (no result: RE007 growth inh, LmPK inh, Giardia FBPA inh, CHX counter, Shiga inhibitor)
CCOC(=O)N1CCN(CC(=O)Nc2nc3ccccc3s2)CC1	Giardia FBPA inh inconclusive (no result: Shiga inhibitor)
COc1ccccc1CNC(=O)Cc1ccccc1	CHX counter 35, Shiga inhibitor 35
CC(NC(=O)c1csc2ccccc12)C1CCCO1 (configuration not stated)	CHX counter 32, Shiga inhibitor 63
COC(=O)c1[nH]c(C)c(/C(O)=C2\C(=O)C(=O)N(CCCN3CCOCC3)C2c2ccccn2)c1C (configuration not stated)	none
Cc1cccc(Cn2cc(C(=O)Nc3ccc(S(N)(=O)=O)cc3)ccc2=O)c1	none (no result: RE007 growth inh, LmPK inh, Giardia FBPA inh, CHX counter, Shiga inhibitor)
O=C(CSc1ncn(-c2ccccc2)n1)c1cccs1	CHX counter 64, Shiga inhibitor 88
CN(CC(=O)Nc1cccc(F)c1)C(=O)CCNC(=O)c1ccc(Br)cc1	CHX counter 21.5 (no result: Giardia FBPA inh)
Cc1c(-c2nsc(NC(=O)c3cccs3)n2)nnn1-c1ccc(Br)cc1	none (no result: RE007 growth inh, LmPK inh, Giardia FBPA inh, CHX counter, Shiga inhibitor)
Cc1ccc2oc(/N=C(\N)NC(=O)C(C)(C)C)nc2c1	CHX counter 27
Cc1cc(C)nc(CCNC(=O)C2CCC(=O)N(Cc3ccccc3F)C2)n1 (configuration not stated)	none (no result: Giardia FBPA inh)
COc1cccc(CCc2nc3ccccc3c(=O)n2N)c1	none (no result: LmPK inh, Giardia FBPA inh, CHX counter, Shiga inhibitor)
CCOc1cccc(C(=O)NC2=NCCS2)c1	CHX counter 39.5, Shiga inhibitor 72.2
CCCc1nc2ccccc2c(=O)n1N	none
O=C(CCc1ccccc1)Nc1cccnc1Cl	CHX counter 17.6
Cc1cc(C)cc(NC(=O)CC2NCCNC2=O)c1 (configuration not stated)	none
Cc1cc(C)c(S(=O)(=O)N2CCOC2CNC(=O)C(=O)NCCN(C)C)c(C)c1 (configuration not stated)	none (no result: Giardia FBPA inh)
COc1cc(CN(C(=O)c2ccc(C)cc2)c2ccccn2)cc(OC)c1OC	none (no result: RE007 growth inh, LmPK inh, Giardia FBPA inh, CHX counter, Shiga inhibitor)
Cc1ccc(CCNC(=O)C2CCC(=O)N(Cc3ccccc3F)C2)o1 (configuration not stated)	CHX counter 40.2, Shiga inhibitor 102.0 (no result: Giardia FBPA inh)
COc1ccc(-c2noc(N3CCCC(C(=O)Nc4ccc(C(C)=O)cc4)C3)n2)cc1 (configuration not stated)	CHX counter 27.7 (no result: Giardia FBPA inh)
CCOC(=O)C(C)Sc1nc(-c2ccccc2)ccc1C#N (configuration not stated)	none (no result: RE007 growth inh, LmPK inh, Giardia FBPA inh, CHX counter, Shiga inhibitor)
CC(C)COC(=O)N1C[C@H](O)C[C@H]1C(=O)Nc1ccc(Cl)cc1	none
c1ccc(-c2csc(Nc3ncccn3)n2)cc1	Shiga inhibitor 54
c1ccc2c(c1)oc1c(Nc3ccc(CN4CCOCC4)cc3)ncnc12	CHX counter 92, Shiga inhibitor 106
COC(=O)COc1ccc(NC(=O)C2CCCO2)cc1 (configuration not stated)	none
Cn1cc([N+](=O)[O-])c(C(=O)Nc2ccc(-c3nc4ccccc4[nH]3)cc2)n1	CHX counter 32.2
Cc1occc1C(=O)Nc1ccc(OCc2ccccc2)cc1	RE007 growth inh inconclusive, TbPYK inhibitor inconclusive
COc1ccccc1C(=O)C1CCCN(C(=O)CCn2cnnn2)C1 (configuration not stated)	none
O=C(CCc1nnc(CCCCc2ccccc2)o1)NCCN1CCOC1=O	CHX counter 21, Shiga inhibitor 84
O=C(Nc1ccc2ccccc2c1)c1ccc(Br)o1	RE007 growth inh inconclusive, CHX counter 43, Shiga inhibitor 86 (no result: Giardia FBPA inh)
Cc1ccc(-c2nnc(SCc3nc(N)nc(Nc4ccccc4C)n3)n2N)cc1	none
Cc1ccc(-c2cnc(-c3ccccc3C(=O)O)o2)cc1	CHX counter 29, Shiga inhibitor 61
Oc1c(Cl)cc(Cl)cc1C=Nc1cc(C(F)(F)F)ccc1N1CCc2ccccc2C1	LmPK inh 16µM, Giardia FBPA inh inconclusive, CHX counter 52, Shiga inhibitor 81, TbPYK inhibitor inconclusive (no result: RE007 growth inh)
COc1cccc(-c2nnc(-c3ccc4ccccc4c3)o2)c1	RE007 growth inh inconclusive (no result: LmPK inh, Giardia FBPA inh, CHX counter, Shiga inhibitor)
CCCCCCc1cc2cc(-c3nnc(-c4cccc(Cl)c4)o3)c(=O)oc2cc1O	none (no result: RE007 growth inh, LmPK inh, Giardia FBPA inh, CHX counter, Shiga inhibitor)
CCOC(=O)N1CCN(C2CC(=O)N(c3ccccc3)C2=O)CC1 (configuration not stated)	none
C/C(=N/OCc1ccc(Br)cc1)c1ccccn1	CHX counter 26, Shiga inhibitor 60
Cc1ccc(/C=N/NC(=O)c2cccs2)cc1[N+](=O)[O-]	CHX counter 39, Shiga inhibitor 78
CCN(CC)c1nn2c(=O)c(C(=O)NCc3ccc(OC)cc3OC)cnc2s1	none (no result: RE007 growth inh, LmPK inh, Giardia FBPA inh, CHX counter, Shiga inhibitor)
Cn1c(CCN2CCN(c3ccccn3)CC2)nc2cc(NS(=O)(=O)c3ccc(Cl)cc3)ccc21	none
CN1CC=C(/C=C/c2ccc(-c3ccccc3)cc2)CC1	CHX counter 42.9, Shiga inhibitor 84.4
COc1ccc(CCNC(=O)c2cc3c(=O)n(C)c4cc(Cl)ccc4c3s2)cc1OC	none (no result: RE007 growth inh, LmPK inh, Giardia FBPA inh, CHX counter, Shiga inhibitor)
O=C(Nc1nc2ccc(S(=O)(=O)N3CCCCC3)cc2s1)c1ccncc1	none
CCOC(=O)C1CCCN(C(=O)CC(C)c2ccccc2)C1 (configuration not stated)	CHX counter 101.1, Shiga inhibitor 168.5
COc1cc(OC)cc(C(=O)Nc2ccc3c(c2)CCCN3C(=O)c2cccs2)c1	none (no result: Giardia FBPA inh)
Cc1cccc(Cc2c(C)nc3nc(SCc4ccccc4C)nn3c2C)c1	none (no result: RE007 growth inh, LmPK inh, Giardia FBPA inh, CHX counter, Shiga inhibitor)
CCOc1ccccc1CNc1ncnc2ccc(-c3c(C)noc3C)cc12	CHX counter 30.1 (no result: RE007 growth inh, LmPK inh)
CCCCn1cc2c(c1-c1ccc(Cl)cc1)c(=O)n(C)c(=O)n2C	none (no result: RE007 growth inh, LmPK inh, Giardia FBPA inh, CHX counter, Shiga inhibitor)
CCCc1ccc(OC(=O)c2ccc(O)cc2Cl)cc1	CHX counter 40, Shiga inhibitor 96
O=C(NCc1ccc2c(c1)OCO2)c1cc(Cl)ccc1Cl	CHX counter 13.4 (no result: Shiga inhibitor)
COc1ccc(N(C(=O)c2cnccn2)C(C(=O)NCc2ccccc2)c2ccc(O)cc2)cc1 (configuration not stated)	CHX counter 28, Shiga inhibitor 75
CCN1c2ccccc2-c2nc(SCC(=O)Nc3c(C)cc(C)cc3C)ncc2S1(=O)=O	none (no result: RE007 growth inh, LmPK inh, Giardia FBPA inh, CHX counter, Shiga inhibitor)
Fc1ccccc1-n1cn[nH]c1=S	Giardia FBPA inh inconclusive, CHX counter 28, Shiga inhibitor 69
